# The full list was thinned out, with hits kept by preference.
# Marburg entry inh: qHTS for inhibitors of binding or entry into cells for Marburg Virus; 1.8% of 300,000 active; Potency, µM (highest dose often 37.8 µM), for inactives: at the highest dose activity change, negative = inhibition, usual class: inhibitors; Marburg virus pseudotyped entry inhibition, cell reporter; calls by dose curve; tested in HEK293 cells; note: potency is the fitted concentration of half-maximal effect; % is set by controls: 0 for no effect and ±100 for the full control effect
# VACV mCherry inh: qHTS for Stage-Specific Inhibitors of Vaccinia Orthopoxvirus: mCherry Reporter Primary qHTS; Vaccinia virus mCherry reporter infection, fluorescence; Potency, µM (titrated, usually from 36.5 µM), without a hit: at the top dose activity change, negative = inhibition, actives largely listed as inhibitors; 0.63% of 310,000 active; calls by dose curve; tested in A549 cells; note: potency is the fitted concentration of half-maximal effect; % is set by controls: 0 for no effect and ±100 for the full control effect; nearly all actives have a fitted effect of over 35% in size
# Shiga inhibitor: A qHTS for Small Molecule Inhibitors of Shiga Toxin; AID 2315, 2010; Vero cells, Shiga toxin protein synthesis inhibition reporter; 9.2% of 290,000 active; inhibition, % at 38.7 µM; in the data active = inhibition mostly above about 28%, no sharp cut-off; inactive = mostly below about 43%; note: 0% is about no effect
# Vaccinia Venus: qHTS for Stage-Specific Inhibitors of Vaccinia Orthopoxvirus: Venus Reporter Primary qHTS. 0.46% of 330,000 active. AID 720580, 2013. Potency, µM (series often up to 36.5 µM), without a hit: top-dose activity change, negative = inhibition, usual class: inhibitors. Vaccinia virus Venus reporter expression, fluorescence; calls by dose curve; tested in A549 cells; note: potency is the fitted concentration of half-maximal effect; % is set by controls: 0 for no effect and ±100 for the full control effect; nearly all actives have a fitted effect of over 30% in size
# CHX counter: Cycloheximide Counterscreen for Small Molecule Inhibitors of Shiga Toxin | AID 2314, 2010 | cell reporter, cycloheximide protein synthesis inhibition counterscreen | max response, % | 12% of 300,000 active; in the data active = max response mostly above about 13%, no sharp cut-off; inactive = mostly below about 14%; note: read at 38.3 µM for the half of the compounds with a filed dose; 0% is about no effect
# LASV entry inh: qHTS for Inhibitors of binding or entry into cells for Lassa Virus | AID 540256, 2011 | Potency, µM (series often up to 37.9 µM), without a hit: top-dose activity change, negative = inhibition, most hits filed as inhibitors | Lassa virus pseudotype entry inhibition, cell reporter | 1.2% of 300,000 active; calls by dose curve; tested in HEK293 cells; note: potency is the fitted concentration of half-maximal effect; % is set by controls: 0 for no effect and ±100 for the full control effect; nearly all actives have a fitted effect of over 50% in size
# * = called active by the depositor; i = inactive; u = inconclusive; x = no result given; + = active, no number; [ ] = another dose, or the depositor's remark.
SMILES,Marburg entry inh,VACV mCherry inh,Shiga inhibitor,Vaccinia Venus,CHX counter,LASV entry inh
O=C(Nc1ccccc1)N1CCc2ccccc2C1,0.8%,-21.3%,+,-16.9%,59.6*,u
CCN1CCN(C(=O)/C=C/c2ccc(C(C)C)cc2)CC1,u,-6.7%,x,-11.5%,x,-0.6%[46.1 µM]
Cc1cc(C)nc(SCc2ccc(C(=O)N/N=C/c3ccccn3)cc2)n1,u,u,-3.2,-23.9%,1.3,-1.3%
Cc1cccc(N2CC(C(=O)Nc3ccc(N4CCOCC4)cc3)CC2=O)c1C (stereo not drawn),4.1%,-1.1%,x,-10.2%,x,-5.8%
O=C(CCCOc1ccc(Cl)cc1Cl)NCc1ccccn1,u,i,41.4,0.2%,5.9,-1.3%[46.1 µM]
Cc1ccc(S(=O)(=O)Cn2nnnc2C(c2ccccc2)N2CCN(c3ccccc3)CC2)cc1 (stereo not drawn),u,-6.6%,-2.7,-4.9%,-3.5,-19.9%
O=C1CCCCN1CCC(=O)N1CCCC(N2CCN(c3cccc(Cl)c3)CC2)C1 (stereo not drawn),21.6%,i,35.4*,-14.7%,24.1*,0.4%
COc1ccc(NC(=O)C(=O)N2N=C3CCCCC3C2(O)C(F)(F)F)cc1 (stereo not drawn),x,i,-0.8,-6.1%,5.2,x
Cc1ccc2nc(-c3ccccc3)oc(=O)c2c1,x,x,14.3,x,1.0,x
Cc1cc(C)c(C#N)c(SCC(=O)Nc2nonc2N)n1,22.6%[46.1 µM],-7.5%,72.3*,-5.5%,29.1*,x
O=c1[nH]cc(F)c(=O)[nH]1,u,5.62µM*,0.2,-28.4%,-0.6,u
O=C(NC1CCCc2ccccc21)c1cn2ccccc2n1 (stereo not drawn),5.4%,x,15.3,x,19.0*,7.3%
CCCCn1c(C(C)NC(=O)CC)nc2ccccc21 (stereo not drawn),x,3.1%,-3.0,0.9%,-0.2,x
COc1ccccc1Nc1c2c(nc3ccc(NC(=O)c4ccc(N(C)C)cc4)cc13)CCCC2,3.16µM*,-24.1%[7.34 µM],x,-12.3%[7.34 µM],x,u
CCC(C)NC(=O)CSc1ccc(NC(C)=O)cc1 (stereo not drawn),-10.7%[46.1 µM],-11.0%,-2.2,-9.6%,-5.3,-3.4%
COc1cccc(CNc2ccc(C)c(Cl)c2)c1,x,u,64.4*,-19.2%,38.7*,x
CCN(CC(=O)NCc1ccc(Cl)cc1)C(=O)c1ccc(S(=O)(=O)NCc2ccco2)cc1,-13.5%,-12.1%,66.8*,-15.4%,59.0*,2.2%
CCCCc1c(C)c2ccc(OC)c(/C(C)=N\O)c2oc1=O,8.9%,-5.9%,35.0,-18.0%,18.8*,-11.4%
C/C(=N\NC(=O)c1ccc(Cl)cc1)c1cccnc1,-19.9%[46.1 µM],i,44.3,-8.7%,29.1*,u
Cc1cc(C)n2nc(C(=O)NCC3Cc4cccc(-c5ccc(S(C)(=O)=O)cc5)c4O3)cc2n1 (stereo not drawn),x,-10.5%,x,-1.4%,x,x
CCOC(=O)CNS(=O)(=O)c1cc(-c2n[nH]c(=O)c3ccccc23)ccc1C,-8.7%,-14.7%,-9.6,-11.8%,-3.3,17.0%
NS(=O)(=O)c1cc(C(=O)Nc2ccc3c(c2)CCC3)ccc1Cl,u,15.4%,89.1*,-9.4%,20.1*,u
C/C(=N/NC(=O)c1ccccn1)c1ccc(O)cc1,x,x,60.0*,x,31.6*,x
O=C(O)CCN1C(=O)/C(=C\c2cccc(OCc3ccccc3)c2)SC1=S,22.1%[46.1 µM],1.4%,-9.1,11.9%,2.7,11.6%
COC(=O)CCc1c(C)nn(-c2ccccc2)c1C,5.2%,-19.0%,63.7*,-20.2%,25.2*,u
SMILES,Marburg entry inh,VACV mCherry inh,Shiga inhibitor,Vaccinia Venus,CHX counter,LASV entry inh
CC1(C)Cc2nc3sc(C(=O)NCCCO)c(N)c3cc2CS1,u,-19.4%,25.6,-18.9%,30.5*,x
O=S(=O)(Nc1ccc(-c2cn3ccccc3n2)cc1)c1ccccc1,x,-17.4%,87.0*,-19.1%,28.1*,x
Cc1cccc(Oc2nc(-c3ccccn3)nc3ccccc23)c1,u,u,63.0*,u,34.3*,-18.0%
CN(C)CCCN1C(=O)c2cc3ccccc3cc2C1=O,x,x,-5.7,x,6.7,x
O=C(CCCO)N/N=C/c1ccccc1[N+](=O)[O-],u,-10.9%,38.8*,-4.6%,0.8,22.4%
CCCc1ccc(C2Sc3ccccc3NC3=C2C(=O)c2ccccc23)cc1 (stereo not drawn),u,-10.0%,x,-6.8%,x,u
Cn1nccc1C(=O)NCC1CCC2(CCN(Cc3ccc(-c4ccc(Cl)cc4)o3)CC2)O1 (stereo not drawn),x,-26.0%,x,-24.4%,x,x
CCOC(=O)C1CCCN(Cc2nc(Cc3ccccc3Cl)no2)C1 (stereo not drawn),x,x,-3.6,x,-2.1,x
C/C(=N/N1CCN(c2ccccn2)CC1)c1cccc([N+](=O)[O-])c1,10.8%,-12.2%,21.7,-2.0%,14.7*,u
COc1ccc(N2CC(NC(=O)COc3cccc(C)c3)CC2=O)cc1OC (stereo not drawn),x,-15.4%,x,-7.7%,x,-8.9%[46.1 µM]
S=C(Nc1ccc(CN2CCCCC2)cc1)Nc1cccc(Cl)c1Cl,11.2µM*,-3.8%,-9.8,-13.7%,1.2,u
O=C(CNc1ccccc1)N/N=C/c1ccc([N+](=O)[O-])o1,18.3µM*,x,18.6,x,1.4,u
Cc1ccc(S(=O)c2snnc2C)cc1 (stereo not drawn),u,u,-6.0,u,-1.9,-13.9%[46.1 µM]
CCC(C)c1ccccc1NC(=O)c1cc2cccc([N+](=O)[O-])c2[nH]1 (stereo not drawn),u,-11.5%[7.34 µM],31.8,-3.8%[7.34 µM],39.0*,u
COc1cccc(-n2cnc3sc(C)c(C)c3c2=O)c1,u,i,+,-18.2%,28.6*,-4.8%
CC(C)n1nc(C(=O)Nc2cccc(S(=O)(=O)NCc3ccco3)c2)c2ccccc2c1=O,x,x,19.1,x,17.0*,x
O=C(Nc1ccc2c(c1)CCC2)c1ccccc1Br,u,-19.4%,62.8*,-14.2%,33.5*,u
COc1ccc(NC(=O)c2ccco2)cc1NC(=O)c1cc(OC)c(OC)c(OC)c1,-19.0%[46.1 µM],-6.8%,x,-0.1%,x,-21.4%[46.1 µM]
CCCCOc1ccc(NC(=O)c2cc(F)c(F)cc2Cl)cc1,u,-13.5%,22.2,-15.6%,10.0,17.4%
CCOc1ccc2nc(SCC(=O)Nc3ccc4c(c3)OCCO4)[nH]c2c1,-22.3%,-21.7%,28.7,-14.3%,16.9,u
C/C(=N\NC(=O)c1nc2ccccn2c1C)c1ccc2c(c1)OCO2,u,i,42.2,-17.0%,19.0*,5.8%
COc1cc(/C=N/Nc2nc(Nc3ccccc3)nc(N3CCOCC3)n2)ccc1OC(=O)c1ccco1,2.06µM*,x,39.1,x,35.2,u
COc1cc2ccccc2cc1C(=O)Nc1ccc(Cl)cn1,x,x,x,x,15.6*,x
COc1cccc2sc(NNC(=O)C3=COCCO3)nc12,30.4%,-3.4%,86.8*,-7.8%,40.3*,u
Cc1cnc(-n2ncc(C(=O)NCCN3CCOCC3)c2-c2cccs2)nc1-c1ccc(F)cc1,x,i,x,0.0%,x,x
O=C(Nc1ccc(N2CCCCC2)cc1)c1ccc(F)cc1F,u,-11.3%,44.8*,-8.7%,41.8*,10µM*
O=C(O)CCc1ccc(-c2ccccc2)n1-c1cccc(O)c1,-1.3%,i,54.3*,-3.7%,22.7*,2.2%
O=C(/C=C/c1c[nH]c2ccccc12)c1ccccc1,u,u,115.2*,u,68.6*,0.2%
